The values that follow come from article PMC4336329 (PLoS ONE, 2015).

Structures are written as SMILES. Among all 310,000 compounds or so, about 14,000 (4.5%) showed an effect of 50% or more. The effect is printed as a negative number. Shown is part of a subset that was picked to be rich in strong results.
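Further: peak tail current of the secondary pulse compared with the same well before compound.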

The target of this assay is human ether-à-go-go-related gene (hERG) potassium channel (human, UniProt Q12809). Description: primary screen, population patch clamp on CHO cells stably expressing hERG; higher = less effect of the substance.
Sequence of human ether-à-go-go-related gene (hERG) potassium channel (Q12809 whole entry, looked up): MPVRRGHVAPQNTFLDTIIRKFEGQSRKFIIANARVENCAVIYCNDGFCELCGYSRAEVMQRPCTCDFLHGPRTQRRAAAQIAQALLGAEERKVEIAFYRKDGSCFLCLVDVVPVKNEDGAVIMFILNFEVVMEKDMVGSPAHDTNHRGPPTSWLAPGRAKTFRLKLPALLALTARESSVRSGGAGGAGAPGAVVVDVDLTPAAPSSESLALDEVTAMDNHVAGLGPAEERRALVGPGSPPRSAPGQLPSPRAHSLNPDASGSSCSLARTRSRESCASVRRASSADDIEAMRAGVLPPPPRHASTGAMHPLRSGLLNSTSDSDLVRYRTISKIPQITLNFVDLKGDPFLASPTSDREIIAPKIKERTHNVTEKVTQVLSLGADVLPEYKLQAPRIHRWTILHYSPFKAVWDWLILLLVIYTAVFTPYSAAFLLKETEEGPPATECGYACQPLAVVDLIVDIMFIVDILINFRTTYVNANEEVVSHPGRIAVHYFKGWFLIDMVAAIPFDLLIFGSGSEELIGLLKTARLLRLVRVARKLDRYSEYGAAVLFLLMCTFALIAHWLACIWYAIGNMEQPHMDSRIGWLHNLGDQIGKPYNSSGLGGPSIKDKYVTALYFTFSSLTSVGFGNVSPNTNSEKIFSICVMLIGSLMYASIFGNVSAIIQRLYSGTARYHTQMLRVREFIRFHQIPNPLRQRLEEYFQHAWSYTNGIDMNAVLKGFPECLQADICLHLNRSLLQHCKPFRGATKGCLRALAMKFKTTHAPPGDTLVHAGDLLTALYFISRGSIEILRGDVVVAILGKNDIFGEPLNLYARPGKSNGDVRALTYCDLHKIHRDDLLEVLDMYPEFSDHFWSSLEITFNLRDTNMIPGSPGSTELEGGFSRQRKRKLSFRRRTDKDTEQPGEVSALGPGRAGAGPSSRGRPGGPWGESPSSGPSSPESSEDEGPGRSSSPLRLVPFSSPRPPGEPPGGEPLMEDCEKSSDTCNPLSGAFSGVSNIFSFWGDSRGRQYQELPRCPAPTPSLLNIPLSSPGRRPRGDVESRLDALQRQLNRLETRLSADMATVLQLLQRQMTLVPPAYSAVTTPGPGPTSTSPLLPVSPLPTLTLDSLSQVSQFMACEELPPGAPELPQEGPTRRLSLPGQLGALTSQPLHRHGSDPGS
For `O=C(CNC(=O)c1ccccc1)N/N=C/C=C/c1ccccc1`, the “hERG current change (%, negative = inhibition) at 10uM” value is reported as -1.96%.

As to `O=C(/C=C/c1ccc(Cl)cc1Cl)N1CCc2ccccc21`, the “hERG current change (%, negative = inhibition) at 10uM” value is listed as -1.39%. `Cc1ccc(C(CNC(=O)C(=O)Nc2ccc3c(c2)OCCO3)N2CCN(C)CC2)cc1` (stereo not shown): the “hERG current change (%, negative = inhibition) at 10uM” value is listed as -55.5%. On to `O=C(Cc1cccs1)Nc1nc(-c2ccc(F)c(F)c2)cs1`, for which the “hERG current change (%, negative = inhibition) at 10uM” value is reported as 19%. `COc1cccc(-c2nc(C#N)c(N3CCN(C(=O)c4ccco4)CC3)o2)c1`: the “hERG current change (%, negative = inhibition) at 10uM” value is reported as -35.1%. As to `CCn1ccnc1CN(C)C(=O)C1CCC(=O)N(CCc2cccc(F)c2)C1` (stereo not shown), the “hERG current change (%, negative = inhibition) at 10uM” value is listed as -50.7%.

Regarding `COC(=O)c1ccccc1NC(=O)c1ccc(Cn2cc(Cl)cn2)o1`, the “hERG current change (%, negative = inhibition) at 10uM” value is 4.21%. Regarding `CN1CCc2c(sc(NC(=O)CS(=O)(=O)c3ccc(F)cc3)c2C(N)=O)C1.Cl`, the “hERG current change (%, negative = inhibition) at 10uM” value is -58.8%.

Consider `c1csc(-c2nc(N3CCOCC3)c3ccccc3n2)c1`, for which the “hERG current change (%, negative = inhibition) at 10uM” value came out at -10.1%.

Regarding `O=C(NC1CCOC1)c1cc(COc2cccc(C(F)(F)F)c2)on1` (stereo not shown), the “hERG current change (%, negative = inhibition) at 10uM” value was found to be 2.06%. For `Cc1cccc(-n2c(O)c(C=NC3CCS(=O)(=O)C3)c3ccccc3c2=O)c1C` (stereo not shown) the value was -54.1%. As to `O=C(c1ccc2c(c1)N(Cc1ccccc1)CCS2)N1CCOCC1`, the “hERG current change (%, negative = inhibition) at 10uM” value is recorded as -29.7%.

For `O=C(CSc1ccc(-c2ccco2)nn1)Nc1ccccc1`, the “hERG current change (%, negative = inhibition) at 10uM” value amounted to -47.6%. Consider `CCOc1ccc(NC(=O)NCCCN2CCCC2)cc1`, for which the “hERG current change (%, negative = inhibition) at 10uM” value is reported as -1.89%.

`CN1CCN(CCCCOc2ccc(F)cc2)CC1`: the “hERG current change (%, negative = inhibition) at 10uM” value is 0.265%. On to `COc1ccc(/C=C(\NC(=O)c2ccccc2)C(=O)NCCN2CCOCC2)cc1OC`, for which the “hERG current change (%, negative = inhibition) at 10uM” value is recorded as 23%. As to `C=C(C)COc1ccc(-c2nc(N)ncc2-c2ccccc2OC)c(O)c1`, the “hERG current change (%, negative = inhibition) at 10uM” value was -31.6%. For `CCC1(C)Cc2c(sc3nnn(CC(=O)Nc4ccccc4C)c(=O)c23)CO1` (stereo not shown) the value was -58.4%; for `O=[N+]([O-])c1cccc(S(=O)(=O)c2ccc(NCCOCCO)c([N+](=O)[O-])c2)c1`, -38.3%. As for `CCc1ccccc1OCC(=O)N(CC)CC(=O)NCc1ccc(F)cc1`, the “hERG current change (%, negative = inhibition) at 10uM” value worked out at 8%.

As for `CCOC(=O)C(Sc1ncn[nH]1)c1ccccc1` (stereo not shown), the “hERG current change (%, negative = inhibition) at 10uM” value is on record as -3.76%. For `CCOP(=O)(OCC)c1nc(-c2cccc3ccccc23)oc1NCc1ccccc1` the value was 10.2%. As for `CCN1CCN(S(=O)(=O)c2ccc(Cl)c(C(=O)Nc3ccc(C(=O)N(CC)CC)cc3)c2)CC1`, the figure is 0.597%; as for `O=C(COc1ccc(Cl)cc1)Nc1cccc(S(=O)(=O)NC2=NCCCCC2)c1`, -42.1%. For the molecule `COc1ccc(C(=O)C23CN4CN(CN(C4)C2)C3)cc1`, the “hERG current change (%, negative = inhibition) at 10uM” value is on record as 4.01%. As for `CC(C)Oc1cccc(NC(=O)c2cnccc2C(F)(F)F)c1`, the figure is -0.311%; as for `Cc1ccc(Cn2c(Sc3ncccn3)nc3c2c(=O)[nH]c(=O)n3C)cc1`, -5.24%; as for `CC(Nc1nc(N2CCNCC2)nc2ccccc12)c1ccccc1` (stereo not shown), -66.2%. Consider `CC1(C)Cc2c(C#N)c(NCCN3CCOCC3)nc(-c3ccco3)c2CO1`, for which the “hERG current change (%, negative = inhibition) at 10uM” value is on record as -6.23%.

For `COc1ccc(C(CNC(=O)C(CC(C)C)NS(=O)(=O)c2ccc(C)cc2)N2CCOCC2)cc1` (stereo not shown), the “hERG current change (%, negative = inhibition) at 10uM” value is -3.25%. As to `COC(=O)C1CCN(C(=O)COC(=O)Cc2c[nH]c3ccccc23)CC1`, the “hERG current change (%, negative = inhibition) at 10uM” value was 3.1%. As to `Cc1cc(N/N=C/c2ccc([N+](=O)[O-])o2)nc2ccccc12`, the “hERG current change (%, negative = inhibition) at 10uM” value is on record as 1.15%. As for `COc1ccc(NS(=O)(=O)c2c(C)n(C)c(=O)n(C)c2=O)cc1`, the figure is 15.5%.

Regarding `COc1ccc(CCN2CC(C(=O)O)CC2=O)cc1OC` (stereo not shown), the “hERG current change (%, negative = inhibition) at 10uM” value worked out at 0.984%. With `COc1ccc(CC(=O)Nc2cccc(-c3ccc4nnc(C)n4n3)c2)cc1OC`, the “hERG current change (%, negative = inhibition) at 10uM” value amounted to -0.118%. Regarding `CCOC(=O)CSc1nnc(-c2ccccc2)o1`, the “hERG current change (%, negative = inhibition) at 10uM” value is on record as 7.66%. `Cc1cccc(Nc2nc(N)c([N+](=O)[O-])c(N3CCOCC3)n2)c1`: the “hERG current change (%, negative = inhibition) at 10uM” value is -37.1%. As to `O=C(Cn1[nH]c(=O)c2ccccc2c1=O)NC1CCN(Cc2ccccc2)CC1`, the “hERG current change (%, negative = inhibition) at 10uM” value is listed as 0.791%. On to `Br.CCOC(=O)c1c(CSC(=N)N)n(C)c2cc(Br)c(OC(C)=O)cc12`, for which the “hERG current change (%, negative = inhibition) at 10uM” value was -68.7%. With `CCCCn1c(SCC(=O)NC(C)(C)C)nnc1-c1ccco1`, the “hERG current change (%, negative = inhibition) at 10uM” value is given as -1.57%.

In the case of `CCc1noc(C)c1C(=O)N1CCCC(C(=O)c2cc(F)ccc2OC)C1` (stereo not shown), the “hERG current change (%, negative = inhibition) at 10uM” value is reported as 18.6%. For `Cc1ccccc1CN1CCC(CNC(=O)Nc2ccc(F)cc2F)CC1` the value was -31.4%; for `CCCCN(CCCNC(=O)CN1C(=O)COc2ccc(S(=O)(=O)N3CCC(C)CC3)cc21)Cc1ccccc1`, -76.6%.
